# Compound activity from PubChem.
# A selection: hits, their analogues and other compounds. The true share with any hit is near 3.7%.
# TGFb SMAD3 inh: inhibitors of TGF-b signaling. HepG2 CAGA-GFP TGF-b/SMAD3 reporter, GFP fluorescence, 18 h; TGF-beta stimulated, 500 pg/mL final. Potency, µM (series often up to 46.1 µM), for inactives: at the top dose activity, negative = inhibition, most hits filed as inhibitors. hit rate 1.2% among 410,000; also: % is scaled to controls: 0 for no effect and ±100 for the full control effect; nearly all actives have a fitted effect of over 65% in size
#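 Cell-based qHTS in HEPG2 carrying a CAGA-GFP Smad reporter; compounds added before 500 pg/mL final TGF-beta, 18 h incubation at 37 degrees C, GFP fluorescence quantified per cell by imaging cytometry.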
# GLP1R ag: agonists of human GLP-1 receptor | P43220 | Potency, µM (titrated, usually from 45.6 µM), without a hit: at the top dose activation, usual class: activators | hit rate 0.007% among 380,000 | AID 624172 | HEK293 GLP-1R CRE-luciferase, luminescence, 4-6 h; cells express a hypersensitive GLP-1R form; also: % of control where 0% means no effect
# Target sequence (P43220 whole entry, looked up): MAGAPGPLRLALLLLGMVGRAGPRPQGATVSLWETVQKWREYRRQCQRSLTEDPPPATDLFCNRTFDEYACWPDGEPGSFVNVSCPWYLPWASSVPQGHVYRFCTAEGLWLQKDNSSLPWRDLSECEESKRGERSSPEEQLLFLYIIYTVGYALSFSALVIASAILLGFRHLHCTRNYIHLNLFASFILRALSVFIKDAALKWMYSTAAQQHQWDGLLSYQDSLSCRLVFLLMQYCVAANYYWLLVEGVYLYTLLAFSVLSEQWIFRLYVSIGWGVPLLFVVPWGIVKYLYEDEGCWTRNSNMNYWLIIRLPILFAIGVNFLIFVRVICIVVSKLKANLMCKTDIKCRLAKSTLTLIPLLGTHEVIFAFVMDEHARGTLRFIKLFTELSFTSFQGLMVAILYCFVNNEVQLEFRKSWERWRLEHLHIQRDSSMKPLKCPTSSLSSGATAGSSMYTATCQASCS
# ATXN2 expr inh: ATXN2 expression inhibition. HEK-293 ATXN2-luciferase reporter, luminescence, 24 h. Potency, µM (titrated, usually from 57 µM), without a hit: at the highest dose activity change, negative = inhibition, most hits filed as inhibitors. hit rate 0.72% among 360,000; also: % is scaled to controls: 0 for no effect and ±100 for the full control effect; nearly all actives have a fitted effect of over 55% in size
#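 qHTS (up to 57 uM final) was run with 24 h compound exposure of reporter cells at 37 °C. Each well was multiplexed: SteadyGlo luminescence measured ATXN2-luciferase expression after a fluorogenic Gly-Phe-AFC viability readout (25 uM final).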
# S2 tox: cell viability loss in ATXN counter-screen; S2 cells (HEK-293 line with an ATXN2-luciferase reporter) viability, CellTiter-Fluor protease fluorescence, 24 h; Potency, µM (highest dose often 56.7 µM), actives largely listed as cytotoxic; hit rate 0.49% among 400,000; also: nearly all actives have a fitted effect of over 40% in size
# GLP1R inv ag: GLP-1 receptor (human) inverse agonism. P43220. HEK293 GLP-1R CRE-luciferase, luminescence, 24 h; GLP-1R form is constitutively active. Potency, µM (highest dose often 38.3 µM), inactives show at the highest dose activity change, negative = inhibition, hits mostly inhibitors. hit rate 1.6% among 410,000. AID 624417; also: % is scaled to controls: 0 for no effect and ±100 for the full control effect; nearly all actives have a fitted effect of over 55% in size
#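 qHTS in 1536-well format: reporter HEK293 cells expressing constitutive GLP-1R activity in DMEM + 10% Nu serum, 24 hr with compounds at 37 deg C, luminescence read after 12 min with detection reagent.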
# HepG2 tox: HepG2 cytotoxicity, counter-screen for TGF-b inhibitors; Potency, µM (highest dose often 46.1 µM), for the others: at the highest dose activity change, negative = cytotoxicity, usual class: cytotoxic; HepG2 CAGA-GFP viability, ATP luminescence, 18 h; AID 588856; hit rate 0.76% among 410,000
#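 CellTiter-Glo luminescence gave cytotoxicity after 18 hours at 37 degrees C. The cells were HepG2 CAGA-GFP in 1% FBS DMEM, stimulated with 500 pg/mL TGF-beta after compound addition. %Activity was normalised to no-cell wells (complete cell-killing) and DMSO (no toxicity), and curves were fitted and classified.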
# An asterisk follows results filed as active; i = inactive; ? = inconclusive; · = not tested or not shown; ! = repeats disagree. Calls follow the shape of the dose curve; as a rule, active = well fitted curve in the direction sought with a large enough effect; inconclusive = small, poorly fitted or top-dose-only effect, or another doubt; inactive = no such curve, though single readings can be large; an effect the other way counts as inactive or inconclusive. Potency is read from the fitted curve at half-maximal effect.
SMILES,TGFb SMAD3 inh,GLP1R ag,ATXN2 expr inh,S2 tox,GLP1R inv ag,HepG2 tox
CCOc1ccc(C(C(=O)NC2CCCC2)N(Cc2ccccc2)C(=O)c2nsc(Cl)c2Cl)cc1 (stereo not given),?,-4.1%,-32.6%,?,10µM*,-2.5%
COC(=O)c1ccc2nc(-c3ccc(OC)c(OC)c3)c(Cc3ccccc3OC)n2c1,?,-3.0%,-8.5%,?,15.1%,-26.5%
CCN(CC(O)COc1ccc(OCC(O)CN(CC)C2CCCCC2)cc1)C1CCCCC1 (stereo not given),17.4%,1.0%,-35.8%,i,2.24µM*,-33.3%
COc1cc(/C=C/C(=O)c2ccc3c(c2)OCO3)cc(OC)c1OC,17.8µM*,-2.7%,?,?,?,22.4µM*
O=C1C=C(c2ccc(Cl)c(C(F)(F)F)c2)C[C@@H](c2ccc(Cl)cc2)C1,14.1µM*,9.3%,-16.4%,i,?,-45.0%
c1coc(CNc2nc(NCc3ccco3)c3ccccc3n2)c1,0.708µM*,·,·,·,·,-12.0%
COc1ccc([N+](=O)[O-])cc1NC(=S)NC(NC(=O)C(c1ccccc1)c1ccccc1)C(Cl)(Cl)Cl (stereo not given),4.47µM*,-13.5%,22.4µM*,?,2.51µM*,-28.8%
N=C1C(c2nc3ccccc3s2)=C(O)CN1Cc1ccccc1,0.0%,-6.3%,-2.4%,i,17.3%,-18.5%
COc1ccc(-c2cccc3c2OC(CNC(=O)c2ccccc2-n2cccn2)C3)nn1 (stereo not given),·,·,·,i,·,·
CC(=O)c1sc(NC(=O)C2(F)C(F)(F)C(F)(F)C(F)(F)C(F)(F)C2(F)F)nc1C,2.82µM*,-1.7%,6.31µM*,?,13.6%,-46.4%
CCN(CC)CCOc1ccc(C(=C(Cl)c2ccccc2)c2ccccc2)cc1,·,·,7.3%,·,·,·
CSc1ccc(NC(=O)C2(C)CCN2C(=O)c2ccccc2CCc2ccccc2)cc1 (stereo not given),8.3%,-3.0%,-10.5%,i,10µM*,4.6%
COc1cc(-c2nc3n(n2)C(c2ccc(F)cc2)C(C(N)=O)=C(C)N3)cc(OC)c1OC (stereo not given),8.3%,·,8.6%,i,14.6%,1.8%
Cc1cccc(-n2c(=O)c3ccccc3n(Cc3ccccc3)c2=O)c1,-5.6%,0.4%,-12.2%,i,?,-15.7%
Cc1cc(OC(C)C(=O)Nc2c(C(=O)c3ccc(F)cc3)oc3ccccc23)ccc1Cl (stereo not given),-2.5%,0.1%,10.2%,i,20.9%,-4.3%
O=C(NCCC1=CCCCC1)c1cc(COc2ccc(F)cc2Cl)on1,?,3.3%,-20.6%,i,5.01µM*,2.0%
CCCCCCCCN1C(=O)[C@H](CC(=O)NCc2ccc(OC)c(OC)c2)C[C@@]2(C(=O)OCC)CCCC=C12,·,3.6%,?,14.1µM*,10µM*,·
C=CCOC(/C=C/c1ccccc1)C[Si](C)(C)C (stereo not given),-23.4%,·,·,·,·,-18.0%
O=C(O)c1ccc2c(c1)nc(Nc1cccc(Cl)c1)c1ccncc12,·,·,9.68µM*,·,·,·
COc1cc(NC(=O)CSCc2cnn(-c3ccccc3)c2-n2cccc2)cc(OC)c1,?,1.2%,-11.7%,i,3.16µM*,-2.2%
O=C(N/N=C/c1cc([N+](=O)[O-])ccc1O)c1ccc(COc2ccc3c(c2)CCC3)o1,4.47µM*,-4.1%,7.94µM*,?,-16.7%,-49.1%
CN(C)CCCN1c2ccc(O)cc2Sc2ccc(Cl)cc21,-10.7%,8.5%,·,?,?,-40.9%
CN(C)CCCNc1cc(N2CCN(C)CC2)ncn1,8.3%,·,·,·,·,5.3%
CC(=O)c1c(C)oc2ccc(N(C(C)=O)S(=O)(=O)c3ccc(Cl)c([N+](=O)[O-])c3)cc12,6.8%,-13.4%,25.1µM*,·,?,-21.5%
CCCC(=O)N(Cc1cc(=O)[nH]c2ccccc12)c1cccc(C)c1,-7.1%,8.1%,-24.3%,i,-13.9%,-22.7%
SMILES,TGFb SMAD3 inh,GLP1R ag,ATXN2 expr inh,S2 tox,GLP1R inv ag,HepG2 tox
C/C(=N\N=C1\NC(=O)C(CC(=O)Nc2ccc(Cl)cc2)S1)c1ccco1 (stereo not given),0.0%,5.9%,-8.9%,i,?,21.5%
CC(C)(C)c1ccc(S(=O)(=O)NCc2ccc3c(c2)CCN3C(=O)c2ccccc2)cc1,?,·,·,·,?,-15.4%
O=C(O)c1cccc(S(=O)(=O)Nc2ccc([N+](=O)[O-])cc2O)c1,-4.1%,-5.0%,·,?,-6.2%,-15.9%
CC(C)CCNC(=O)c1onc(CSc2ccc(Cl)cc2)c1C(=O)NCCC(C)C,-2.0%,4.5%,5.3%,i,10µM*,-25.5%
COc1ccc(N=c2nc(-c3ccccc3)n(-c3ccc(C)cc3)s2)cc1,3.98µM*,·,·,·,·,-101.9%
CN1CCN(c2cc3c(c4c2[nH]c2ccccc24)C(=O)CC(C)(C)C3)CC1,?,-3.9%,?,?,?,11.2µM*
FC(F)(F)c1cccc(CN2CCC(c3cc(-c4cccs4)n[nH]3)CC2)c1,?,13.7%,?,?,6.31µM*,20µM*
NC(=S)NN=C1c2ccccc2-c2cc(Br)ccc21,2.82µM*,25.0%,?,?,?,2.3%
Cc1ccc(CNC(=O)CN2C(=O)COc3ccc(S(=O)(=O)Nc4ccccc4)cc32)cc1,?,0.0%,11.2%,?,-32.2%,-6.5%
COc1cc(-c2ccc(Cl)cn2)cc2c1OCCN(C(=O)c1ccccc1-n1cccn1)C2,·,·,·,i,·,·
CCOC(=O)c1c(-c2ccccc2)c2cc(OC)ccc2n1CCCN(C)C,?,11.3%,·,i,-37.1%,17.8µM*
Cc1ccc2[nH]cc(C(c3ccccc3)c3cccs3)c2c1 (stereo not given),12.6µM*,·,?,?,10µM*,15.8µM*
